This is an account of results in ChEMBL document CHEMBL4513216, “Probing the Open Global Health Chemical Diversity Library for Multistage-Active Starting Points for Next-Generation Antimalarials” (ACS Infect Dis, 2020).

The whole screen tested about 69,000 compounds, of which about 8,600 (12%) showed an effect of 50% or more. The list comes from a sample in which strong results are over-represented; it also holds similar structures and randomly drawn compounds.

The experiment deals with Plasmodium berghei. The experiment in a line: Screen against P. berghei liver stage (PbLuc), transformed with Luciferase, at 10uM. The experiment is classed as functional, HepG2. The following applies: tested at 10 uM.
`O=C(C1CCOC1)N1CCC2(CC1)CN(Cc1nccs1)CCO2` (stereo unspecified): the INHIBITION is on record as 15.9%. For `CCOc1ccccc1C(N)CC(C)C` (stereo unspecified), the INHIBITION worked out at 30.9%.

Regarding `CN(C)c1nc2cn(C3CC(C)(C)NC(C)(C)C3)c(=O)c-2c[nH]1`, the INHIBITION is recorded as 20.1%.

With `Cc1ccc(C2COCCN2C(=O)c2ccc(N(C)C)cc2)o1` (stereo unspecified), the INHIBITION worked out at -0.79%. Take `CCN1Cc2c(C(=O)NCC3CC3)ncn2-c2ccccc2S1(=O)=O`: the INHIBITION was 0.139%.

On to `CCOCc1cccc(NC(=O)C2COCCO2)c1` (stereo unspecified), for which the INHIBITION worked out at 59.3%. For the compound `CN(Cc1cccnc1)[C@@H]1CN(C(=O)c2ccoc2)[C@@H]2CCCO[C@H]12`, the INHIBITION is on record as -2.35%. In the case of `O=C(C1CCCC1)N1CC2(CCN(C3COC3)C2)OCc2ccccc21` (stereo unspecified), the INHIBITION is reported as 53.2%. In the case of `CN(C)C(=O)COCc1nn(C)c2c1CCN(Cc1ccco1)C2`, the INHIBITION was determined as 13.3%. Turning to `O=C(c1coc(COc2cccc3cnccc23)n1)N1CCSCC1`, the INHIBITION is 74.9%.

Regarding `Cc1cccc(NC(=O)C2CSCN2C(=O)c2cnccn2)c1C` (stereo unspecified), the INHIBITION came out at 33.35%. The same measure for `N#Cc1c(N)nc2c(c1-c1c[nH]nc1C1CCCCC1)COCC2`: 11.5%; for `Cc1ccc(Cl)c(C)c1NC(=O)N1CCCN(Cc2ccccn2)CC1`: 46.3%; for `CC(C)n1c(C(=O)N2CCCC2)nc2c1CCN(C)C2`: 9.79%. The same measure for `COc1ccc(CN(C)[C@@H]2CN(C(=O)c3cncs3)C[C@H]2O)cc1`: 56.8%. Consider `Cc1noc(C)c1CN1CCN(C(=O)C(C(C)C)n2cncn2)CC1` (stereo unspecified), for which the INHIBITION amounted to 7.44%.

`CCC(C)NC(=O)Nc1cccc(OC)c1` (stereo unspecified): the INHIBITION is -32%. With `c1cc(C2CN(C3CCCC3)C2)n[nH]1`, the INHIBITION stood at 7.4%.

For the compound `Cc1csc(N2CCN(Cc3cscn3)CC2C)n1` (stereo unspecified), the INHIBITION came out at 45.9%.

Turning to `COCCn1ccc(=O)c(OCC(=O)Nc2ccc(OC)cc2)c1C`, the INHIBITION is on record as -35.1%.

Take `Cc1cccc(N2CCC(N3CCC4(CCCNC4=O)C3)CC2)c1C` (stereo unspecified): the INHIBITION was 32.7%. The same measure for `CC(NC(=O)N1CCCC1)c1ccc(S(N)(=O)=O)cc1` (stereo unspecified): 33.7%; for `CC1COC2(CCN(C(=O)Cc3ccncc3)CC2)C1` (stereo unspecified): 62.9%. Under `Cc1nn(C)c(C)c1C(C)NCc1ccc(OC(C)C)cc1` (stereo unspecified) stands -37.7%. For the compound `Cn1cc(C2COC3(CCN(C(=O)c4cccc(O)c4)CC3)C2)cn1` (stereo unspecified), the INHIBITION is 32.2%. Turning to `CN(C)[C@@H]1CN(C(=O)c2cc3cccc(F)c3[nH]2)C[C@H]1O`, the INHIBITION is recorded as -0.275%.

As for `c1cnc(N2C[C@H]3CCN(CCN4CCCC4)C[C@H]3C2)cn1`, the INHIBITION turned out to be 57.5%. Regarding `CNS(=O)(=O)c1ccc(CN2CCCN(Cc3ccncc3)CC2)cc1`, the INHIBITION is listed as 55.7%.

In the case of `O=C(c1cc2c(s1)CCOC2)N1CCCC1Cn1cccn1` (stereo unspecified), the INHIBITION turned out to be 8.64%. The same measure for `Cn1nc(COc2cccnc2)c2c1CCN(Cc1ccco1)C2`: 31.4%; for `CC(C)c1cc(N2CCC(NS(C)(=O)=O)CC2)n2nccc2n1`: 61.2%.
